Tests used:
U-2932 [1] = assay: growth inhibition by drug alone (1 - RLU/untreated control) (fraction); higher = stronger inhibition; conditions: 177Lu-lilotomab satetraxetan 0 ug/ml
Method in brief: (§1)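 RIVA or U-2932 cells were left untreated or pretreated for 18 h with a radiolabelled anti-CD37 antibody conjugate (~600 MBq/mg) at 0.5 µg/ml for RIVA or 1 µg/ml for U-2932. The cells were then washed and seeded at 3,000 cells/well on plates pre-printed with the Selleck Cambridge Cancer Compound library, dosed at 10/100 nM for RIVA and 10/1,000 nM for U-2932. From day 3, RealTime-Glo luminescence was read daily after 1 h at 37°C. Growth inhibition was taken as one minus RLU over the mean of the untreated no-drug wells, of which there were 48 per plate.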

RIVA [2] = assay: as above; conditions: 177Lu-lilotomab satetraxetan 0 ug/ml
Method in brief: as §1

U-2932 [3] = assay: growth inhibition by drug plus 177Lu-lilotomab satetraxetan (1 - RLU/untreated control) (fraction); higher = stronger inhibition; conditions: 177Lu-lilotomab satetraxetan 1 ug/ml
Method in brief: as §1

RIVA [4] = assay: as above; conditions: 177Lu-lilotomab satetraxetan 0.5 ug/ml
Method in brief: as §1

SMILES | growth inhibition by drug alone (U-2932 [1]; 10 nM, time (day): 3) | growth inhibition by drug alone (U-2932 [1]; 10 nM, time (day): 4) | growth inhibition by drug alone (U-2932 [1]; 10 nM, time (day): 5) | growth inhibition by drug alone (U-2932 [1]; 10 nM, time (day): 6) | growth inhibition by drug alone (U-2932 [1]; 1000 nM, time (day): 3) | growth inhibition by drug alone (U-2932 [1]; 1000 nM, time (day): 4) | growth inhibition by drug alone (U-2932 [1]; 1000 nM, time (day): 5) | growth inhibition by drug alone (U-2932 [1]; 1000 nM, time (day): 6) | growth inhibition by drug alone (RIVA [2]; 10 nM, time (day): 3) | growth inhibition by drug alone (RIVA [2]; 10 nM, time (day): 4) | growth inhibition by drug alone (RIVA [2]; 10 nM, time (day): 5) | growth inhibition by drug alone (RIVA [2]; 10 nM, time (day): 6) | growth inhibition by drug alone (RIVA [2]; 100 nM, time (day): 3) | growth inhibition by drug alone (RIVA [2]; 100 nM, time (day): 4) | growth inhibition by drug alone (RIVA [2]; 100 nM, time (day): 5) | growth inhibition by drug alone (RIVA [2]; 100 nM, time (day): 6) | growth inhibition by drug plus 177Lu-lilotomab satetraxetan (U-2932 [3]; 10 nM, time (day): 3) | growth inhibition by drug plus 177Lu-lilotomab satetraxetan (U-2932 [3]; 10 nM, time (day): 4) | growth inhibition by drug plus 177Lu-lilotomab satetraxetan (U-2932 [3]; 10 nM, time (day): 5) | growth inhibition by drug plus 177Lu-lilotomab satetraxetan (U-2932 [3]; 10 nM, time (day): 6) | growth inhibition by drug plus 177Lu-lilotomab satetraxetan (U-2932 [3]; 1000 nM, time (day): 3) | growth inhibition by drug plus 177Lu-lilotomab satetraxetan (U-2932 [3]; 1000 nM, time (day): 4) | growth inhibition by drug plus 177Lu-lilotomab satetraxetan (U-2932 [3]; 1000 nM, time (day): 5) | growth inhibition by drug plus 177Lu-lilotomab satetraxetan (U-2932 [3]; 1000 nM, time (day): 6) | growth inhibition by drug plus 177Lu-lilotomab satetraxetan (RIVA [4]; 10 nM, time (day): 3) | growth inhibition by drug plus 177Lu-lilotomab satetraxetan (RIVA [4]; 10 nM, time (day): 4) | growth inhibition by drug plus 177Lu-lilotomab satetraxetan (RIVA [4]; 10 nM, time (day): 5) | growth inhibition by drug plus 177Lu-lilotomab satetraxetan (RIVA [4]; 10 nM, time (day): 6) | growth inhibition by drug plus 177Lu-lilotomab satetraxetan (RIVA [4]; 100 nM, time (day): 3) | growth inhibition by drug plus 177Lu-lilotomab satetraxetan (RIVA [4]; 100 nM, time (day): 4) | growth inhibition by drug plus 177Lu-lilotomab satetraxetan (RIVA [4]; 100 nM, time (day): 5) | growth inhibition by drug plus 177Lu-lilotomab satetraxetan (RIVA [4]; 100 nM, time (day): 6)
O=c1cc(N2CCOCC2)oc2c(-c3ccccc3)cccc12 | 0.0578 | 0.0496 | -0.0145 | -0.0318 | 0.0577 | 0.0696 | 0.0149 | -0.0509 | 0.12 | 0.0305 | -0.0125 | -0.181 | 0.0387 | 0.0134 | -0.0363 | -0.116 | 0.00353 | 0.0372 | 0.0314 | 0.0726 | 0.0169 | 0.0857 | 0.0428 | 0.0454 | 0.442 | 0.529 | 0.563 | 0.58 | 0.423 | 0.463 | 0.473 | 0.446
CN(C)CCCN=c1c2ccccc2n(C)c2[nH]c(=O)n(C)c(=O)c12 | 0.111 | 0.0704 | -0.00376 | -0.0149 | 0.0731 | 0.0794 | 0.011 | 0.0933 | 0.0709 | 0.0541 | 0.026 | -0.0499 | -0.0848 | -0.0419 | -0.079 | -0.137 | 0.0369 | 0.0857 | 0.138 | 0.24 | 0.0936 | 0.125 | 0.147 | 0.272 | 0.529 | 0.576 | 0.589 | 0.604 | 0.563 | 0.592 | 0.601 | 0.604
O=C(O)c1ccc2c(c1)nc(Nc1cccc(Cl)c1)c1ccncc12 [cx-4945 (Silmitasertib)] | 0.0111 | -0.0226 | -0.00497 | 0.0386 | 0.0436 | 0.0306 | -0.0126 | -0.0489 | -0.142 | -0.128 | -0.161 | -0.291 | 0.0492 | -0.00845 | -0.0374 | -0.111 | 0.0376 | 0.0473 | 0.0445 | 0.189 | 0.0211 | 0.0508 | 0.0545 | 0.159 | 0.409 | 0.518 | 0.528 | 0.542 | 0.413 | 0.47 | 0.487 | 0.468
Nc1nc(OCc2cc(Br)cs2)c2[nH]cnc2n1 [Lomeguatrib] | -0.115 | -0.036 | -0.163 | -0.244 | -0.0214 | -0.011 | -0.105 | -0.195 | -0.0122 | -0.0435 | -0.118 | -0.367 | -0.0285 | -0.0397 | -0.0789 | -0.154 | 0.00798 | 0.0431 | 0.0314 | 0.114 | -0.0706 | 0.00418 | 0.025 | 0.00957 | 0.437 | 0.531 | 0.544 | 0.548 | 0.404 | 0.479 | 0.488 | 0.463
Cn1cnc(N)c2ncnc1-2 [3-Methyladenine] | 0.0713 | 0.0365 | 0.0189 | 0.0577 | 0.00855 | 0.0177 | -0.0282 | -0.00202 | 0.018 | -0.00798 | -0.0197 | -0.0603 | -0.346 | -0.249 | -0.276 | -0.338 | 0.0187 | 0.0789 | 0.12 | 0.165 | -0.00331 | 0.0603 | 0.0974 | 0.207 | 0.557 | 0.602 | 0.615 | 0.612 | 0.517 | 0.565 | 0.57 | 0.56
CS(=O)(=O)c1cccc(CNc2nc(Nc3ccc4c(c3)CCC(=O)N4)ncc2C(F)(F)F)c1 | 0.0502 | 0.00856 | -0.0018 | 0.0705 | -0.0504 | -0.0365 | -0.0145 | 0.085 | -0.0802 | -0.0828 | -0.0817 | -0.0957 | -0.0969 | -0.126 | -0.181 | -0.218 | -0.0177 | 0.0519 | 0.101 | 0.199 | 0.0169 | 0.0857 | 0.144 | 0.314 | 0.467 | 0.549 | 0.572 | 0.567 | 0.206 | 0.328 | 0.352 | 0.383
COc1cc2ncnc(-n3nc(-c4ccccn4)nc3N)c2cc1OC | 0.133 | 0.114 | 0.0839 | 0.0512 | 0.057 | 0.0631 | 0.00213 | -0.164 | -0.00526 | 0.0304 | -0.00529 | -0.18 | -0.0276 | -0.0495 | -0.074 | -0.143 | 0.0575 | 0.105 | 0.1 | 0.113 | -0.00115 | 0.0649 | 0.0622 | 0.0772 | 0.485 | 0.573 | 0.58 | 0.588 | 0.535 | 0.578 | 0.579 | 0.559

Source: the supplement of paper PMC6897291
